# Experimental data: the supplement of paper PMC10849652
# Of roughly 8,800 targets only a part is listed; those with a hit were picked by preference. About 0.5% of all pairs of compound and target were hits. Unmarked numbers belong to inactive results.
# Key:
# Assay in all cases: log2 fold change, soluble protein after heating vs DMSO (PISA); higher = thermal stabilisation; K562 lysate, 10 uM; active = over 0.2 and 3.5 SD of the protein, either way, in both replicates (recomputed)
# [1] = compound: NCC(=O)Nc1ccc(-n2nc(C(F)(F)F)cc2-c2ccc3c(ccc4ccccc43)c2)cc1
# Summary of the method: (§1)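 Dounce homogenisation of K562 pellets in PBS pH 7.4 with 1 mM MgCl2 produced a crude extract, used at 1 mg/mL protein. Exposure to 10 μM compound lasted 30 min, and aliquots were then heated for 3 min across 48°C-58°C, pooled and brought to 0.5% NP-40 at 4°C. The supernatant after 21,000xg for 90 min was quantified by TMTpro 16plex LC-MS/MS with channel sums equalised. Duplicate values are given as log-two fold change in thermal stability relative to solvent controls.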
# [2] = compound: O=C(CCCCCCC(=O)Nc1ccccc1)NO [vorinostat]
# Summary of the method: as §1
# [3] = compound: O=C(O)c1ccc2c(c1)nc(Nc1cccc(Cl)c1)c1ccncc12 [silmitasertib]
# Summary of the method: as §1
# [4] = compound: O=C1NC(=O)C(c2cnc3ccccn23)=C1c1cn2c3c(cc(F)cc13)CN(C(=O)N1CCCCC1)CC2
# Summary of the method: as §1
# [5] = compound: c1cn2cc(-c3ccc4cn[nH]c4c3)nc(Nc3ccc(N4CCOCC4)cc3)c2n1 [entospletinib]
# Summary of the method: as §1
# UniProt Q92759, sequence (Q92759 whole entry, looked up): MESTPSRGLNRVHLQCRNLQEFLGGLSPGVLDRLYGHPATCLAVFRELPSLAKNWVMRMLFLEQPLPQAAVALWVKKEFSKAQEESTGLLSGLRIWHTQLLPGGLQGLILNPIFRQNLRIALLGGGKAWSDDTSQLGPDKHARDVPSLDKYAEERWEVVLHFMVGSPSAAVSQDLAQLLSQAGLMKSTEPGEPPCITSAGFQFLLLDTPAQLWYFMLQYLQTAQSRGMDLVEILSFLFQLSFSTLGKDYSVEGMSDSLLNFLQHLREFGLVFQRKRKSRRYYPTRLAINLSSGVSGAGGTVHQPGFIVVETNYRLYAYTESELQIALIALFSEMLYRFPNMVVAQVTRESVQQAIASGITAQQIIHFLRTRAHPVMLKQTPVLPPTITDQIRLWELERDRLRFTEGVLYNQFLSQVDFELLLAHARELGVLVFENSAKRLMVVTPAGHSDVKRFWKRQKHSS
# UniProt P13598, sequence (P13598 whole entry, looked up): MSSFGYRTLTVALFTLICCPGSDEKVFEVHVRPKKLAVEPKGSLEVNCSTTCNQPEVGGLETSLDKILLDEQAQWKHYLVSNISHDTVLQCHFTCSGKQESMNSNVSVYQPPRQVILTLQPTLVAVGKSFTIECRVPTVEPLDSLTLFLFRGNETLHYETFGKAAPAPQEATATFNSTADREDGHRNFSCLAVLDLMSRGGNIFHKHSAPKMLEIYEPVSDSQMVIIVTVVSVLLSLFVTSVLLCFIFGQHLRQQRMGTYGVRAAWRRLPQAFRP
# UniProt Q9Y6M1, sequence (Q9Y6M1 whole entry, looked up): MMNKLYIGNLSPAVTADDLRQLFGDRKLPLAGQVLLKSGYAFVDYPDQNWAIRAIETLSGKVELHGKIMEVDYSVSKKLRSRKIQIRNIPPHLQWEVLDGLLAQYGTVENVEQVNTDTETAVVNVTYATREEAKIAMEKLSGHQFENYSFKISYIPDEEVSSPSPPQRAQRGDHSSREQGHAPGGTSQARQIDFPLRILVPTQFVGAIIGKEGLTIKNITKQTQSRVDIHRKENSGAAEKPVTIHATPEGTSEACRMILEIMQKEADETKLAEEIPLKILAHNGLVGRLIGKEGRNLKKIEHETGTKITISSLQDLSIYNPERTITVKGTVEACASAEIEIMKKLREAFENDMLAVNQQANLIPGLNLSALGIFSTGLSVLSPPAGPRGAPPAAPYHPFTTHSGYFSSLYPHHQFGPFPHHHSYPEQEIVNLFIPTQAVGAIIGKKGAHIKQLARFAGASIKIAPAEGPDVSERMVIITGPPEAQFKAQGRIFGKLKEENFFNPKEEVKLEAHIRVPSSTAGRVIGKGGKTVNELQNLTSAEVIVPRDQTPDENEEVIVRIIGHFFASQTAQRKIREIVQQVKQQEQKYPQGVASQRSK
# UniProt Q16891, sequence (Q16891 whole entry, looked up): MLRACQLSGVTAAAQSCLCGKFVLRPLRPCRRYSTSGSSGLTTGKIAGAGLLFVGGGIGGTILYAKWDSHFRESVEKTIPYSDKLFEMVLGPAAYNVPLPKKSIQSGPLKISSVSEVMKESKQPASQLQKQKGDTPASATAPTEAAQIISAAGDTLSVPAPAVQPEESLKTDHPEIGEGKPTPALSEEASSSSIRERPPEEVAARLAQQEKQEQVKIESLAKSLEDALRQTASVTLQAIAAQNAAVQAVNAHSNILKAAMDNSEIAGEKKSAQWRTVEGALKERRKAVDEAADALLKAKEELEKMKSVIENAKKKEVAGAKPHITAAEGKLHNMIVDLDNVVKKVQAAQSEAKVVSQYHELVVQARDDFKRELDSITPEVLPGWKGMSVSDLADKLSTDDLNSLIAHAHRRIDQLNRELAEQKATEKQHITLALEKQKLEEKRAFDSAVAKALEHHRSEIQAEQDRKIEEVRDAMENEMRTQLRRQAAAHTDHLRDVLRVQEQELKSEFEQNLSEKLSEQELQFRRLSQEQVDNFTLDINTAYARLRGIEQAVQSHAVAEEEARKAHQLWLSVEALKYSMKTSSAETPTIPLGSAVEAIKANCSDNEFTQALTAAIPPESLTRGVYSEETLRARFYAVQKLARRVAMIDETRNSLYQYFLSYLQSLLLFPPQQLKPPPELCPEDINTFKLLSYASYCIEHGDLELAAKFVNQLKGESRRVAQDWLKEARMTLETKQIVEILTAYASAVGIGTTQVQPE
# UniProt O94927, sequence (O94927 whole entry, looked up): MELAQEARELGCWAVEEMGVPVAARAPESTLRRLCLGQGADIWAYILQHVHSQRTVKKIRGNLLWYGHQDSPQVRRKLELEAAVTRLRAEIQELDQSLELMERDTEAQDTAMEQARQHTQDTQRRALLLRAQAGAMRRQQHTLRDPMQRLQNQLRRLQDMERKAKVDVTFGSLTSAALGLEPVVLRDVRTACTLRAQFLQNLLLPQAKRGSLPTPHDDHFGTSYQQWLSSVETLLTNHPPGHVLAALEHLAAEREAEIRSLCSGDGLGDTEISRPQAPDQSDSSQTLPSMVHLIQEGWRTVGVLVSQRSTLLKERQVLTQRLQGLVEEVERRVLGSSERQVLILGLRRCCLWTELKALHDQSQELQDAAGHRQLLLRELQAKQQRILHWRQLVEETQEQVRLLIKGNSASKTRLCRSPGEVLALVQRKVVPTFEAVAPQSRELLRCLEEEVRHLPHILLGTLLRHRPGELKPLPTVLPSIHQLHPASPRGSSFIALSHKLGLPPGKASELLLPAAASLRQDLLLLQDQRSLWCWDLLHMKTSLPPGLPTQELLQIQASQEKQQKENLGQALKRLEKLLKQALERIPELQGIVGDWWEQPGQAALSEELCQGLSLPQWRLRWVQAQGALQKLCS
# UniProt Q96SY0, sequence (Q96SY0 whole entry, looked up): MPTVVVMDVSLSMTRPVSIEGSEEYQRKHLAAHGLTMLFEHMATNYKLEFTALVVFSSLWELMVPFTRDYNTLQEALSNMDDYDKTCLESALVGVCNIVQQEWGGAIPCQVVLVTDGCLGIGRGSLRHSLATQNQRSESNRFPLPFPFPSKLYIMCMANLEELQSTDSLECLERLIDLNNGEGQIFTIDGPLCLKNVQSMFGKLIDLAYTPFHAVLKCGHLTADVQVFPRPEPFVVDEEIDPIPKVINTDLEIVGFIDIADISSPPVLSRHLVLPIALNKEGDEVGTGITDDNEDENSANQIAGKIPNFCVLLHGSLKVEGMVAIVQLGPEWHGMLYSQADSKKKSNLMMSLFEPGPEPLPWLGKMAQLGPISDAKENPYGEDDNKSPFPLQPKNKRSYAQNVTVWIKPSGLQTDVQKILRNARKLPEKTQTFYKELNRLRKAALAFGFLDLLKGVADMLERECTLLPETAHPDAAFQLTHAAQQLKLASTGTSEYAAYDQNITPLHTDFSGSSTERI
# UniProt Q8TDG4, sequence (Q8TDG4 whole entry, looked up): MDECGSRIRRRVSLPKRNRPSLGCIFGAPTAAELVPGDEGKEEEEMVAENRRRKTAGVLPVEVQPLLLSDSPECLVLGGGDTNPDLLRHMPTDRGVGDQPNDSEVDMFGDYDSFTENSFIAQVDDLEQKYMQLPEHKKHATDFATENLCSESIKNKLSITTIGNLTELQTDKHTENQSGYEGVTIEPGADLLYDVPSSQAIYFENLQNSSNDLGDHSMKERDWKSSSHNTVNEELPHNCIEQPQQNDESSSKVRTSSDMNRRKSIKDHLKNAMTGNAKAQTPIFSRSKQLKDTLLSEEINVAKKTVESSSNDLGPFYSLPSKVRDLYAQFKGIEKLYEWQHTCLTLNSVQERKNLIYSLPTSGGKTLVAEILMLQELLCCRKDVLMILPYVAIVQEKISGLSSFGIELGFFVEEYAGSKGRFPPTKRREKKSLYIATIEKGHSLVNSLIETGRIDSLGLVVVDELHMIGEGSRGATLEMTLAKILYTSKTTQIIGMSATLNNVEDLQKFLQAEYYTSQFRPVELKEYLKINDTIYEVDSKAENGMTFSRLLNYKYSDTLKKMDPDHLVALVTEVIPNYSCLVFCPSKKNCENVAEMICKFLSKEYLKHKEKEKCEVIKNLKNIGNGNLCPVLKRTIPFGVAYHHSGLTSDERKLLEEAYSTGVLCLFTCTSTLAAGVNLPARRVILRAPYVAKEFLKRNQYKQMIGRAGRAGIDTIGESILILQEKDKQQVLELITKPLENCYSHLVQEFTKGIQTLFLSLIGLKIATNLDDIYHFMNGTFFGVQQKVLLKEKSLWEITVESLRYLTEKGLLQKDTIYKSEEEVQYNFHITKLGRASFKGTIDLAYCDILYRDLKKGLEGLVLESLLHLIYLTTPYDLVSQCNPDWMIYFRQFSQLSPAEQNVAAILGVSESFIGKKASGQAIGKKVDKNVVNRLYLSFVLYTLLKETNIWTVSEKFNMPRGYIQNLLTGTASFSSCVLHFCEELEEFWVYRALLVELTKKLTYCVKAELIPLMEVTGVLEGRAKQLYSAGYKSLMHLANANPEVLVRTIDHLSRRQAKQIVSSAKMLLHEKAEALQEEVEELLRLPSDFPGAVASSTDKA
# UniProt Q68CZ6, sequence (Q68CZ6 whole entry, looked up): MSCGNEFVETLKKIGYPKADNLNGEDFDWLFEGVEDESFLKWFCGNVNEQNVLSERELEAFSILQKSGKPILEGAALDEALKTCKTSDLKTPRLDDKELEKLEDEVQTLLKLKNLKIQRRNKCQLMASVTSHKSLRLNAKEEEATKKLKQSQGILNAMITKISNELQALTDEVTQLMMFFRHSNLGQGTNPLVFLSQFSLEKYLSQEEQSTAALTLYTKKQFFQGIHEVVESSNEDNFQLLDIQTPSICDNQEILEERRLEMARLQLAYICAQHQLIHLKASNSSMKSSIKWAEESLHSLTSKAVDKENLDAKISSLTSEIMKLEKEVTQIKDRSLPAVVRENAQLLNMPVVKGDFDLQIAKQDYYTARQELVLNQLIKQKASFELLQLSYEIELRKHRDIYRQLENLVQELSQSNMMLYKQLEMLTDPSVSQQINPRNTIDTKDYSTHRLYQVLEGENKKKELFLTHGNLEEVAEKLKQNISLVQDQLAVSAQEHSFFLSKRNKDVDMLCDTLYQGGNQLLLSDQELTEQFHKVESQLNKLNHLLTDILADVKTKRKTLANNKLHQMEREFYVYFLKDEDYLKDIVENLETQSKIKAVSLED
Target,log2 fold change [1],log2 fold change [2],log2 fold change [3],log2 fold change [4],log2 fold change [5]
HAUS8 (UniProt Q9BT25),0.083,-0.38 (active),0.022,0.018,-0.051
HNRNPUL2 (UniProt Q1KMD3),0.029,-0.017,0.022,-0.023,-0.032
GLUD2 (UniProt P49448),0.297 (active),0.096,0.022,0.026,-0.084
ILK (UniProt Q13418),-0.047,-0.343 (active),0.086,0.019,0.096
HS1BP3 (UniProt Q53T59),0.03,0.139,-0.038,-0.027,-0.033
GNE isoform 2 (UniProt Q9Y223),0.056,-0.443 (active),0.023,0.012,0.017
ISY1 isoform 1 (UniProt Q9ULR0),-0.163,0.05,0.032,-0.01,-0.02
GTF2H4 (UniProt Q92759),0.01,-0.24 (active),-0.021,-0.021,0.046
IRAK4 (UniProt Q9NWZ3),-0.031,-0.218,0.055,-0.106,0.042
HNRNPLL (UniProt Q8WVV9),0.009,-0.653 (active),0.035,0.004,0.034
INTS1 (UniProt Q8N201),0.014,-0.409 (active),0.027,-0.034,0.003
GMIP (UniProt Q9P107),-0.018,-0.302 (active),0.058,0.021,-0.038
HAUS3 (UniProt Q68CZ6),0.007,-0.618 (active),-0.009,0.004,0.007
IMPACT (UniProt Q9P2X3),0.019,-0.125,-0.096,-0.082,-0.027
HSPA14 (UniProt Q0VDF9),-0.022,-0.226 (active),0.035,-0.007,-0.009
H2AFY (UniProt O75367),0.008,0.142,-0.029,-0.02,0.079
ICAM2 (UniProt P13598),-0.016,0.148,-0.029,-0.021,-0.018
GLUL (UniProt P15104),0.008,0.13,0.006,-0.096,0.116
HNRNPAB isoform 3 (UniProt Q99729),0.067,0.189,-0.01,0.008,-0.019
GOLPH3L (UniProt Q9H4A5),-0.061,-0.035,-0.002,0.047,0.048
INTS8 (UniProt Q75QN2),-0.012,-0.401 (active),0.071,-0.016,0.054
HK2 (UniProt P52789),-0.018,-0.443 (active),0.038,0.007,0.022
GTF2A1 (UniProt P52655),-0.029,0.094,-0.043,0.052,0.039
GSK3A (UniProt P49840),-0.019,0.265,0.382,0.456,0.014
HMGCL (UniProt P35914),-0.025,-0.226 (active),0.059,0.033,0
IMPDH1 isoform 6 (UniProt P20839),0.029,-0.897 (active),-0.003,0.004,0.023
HDAC3 (UniProt O15379),-0.016,-0.264 (active),-0.027,-0.008,0

Target,log2 fold change [1],log2 fold change [2],log2 fold change [3],log2 fold change [4],log2 fold change [5]
GUSB (UniProt P08236),0.021,0.043,0.015,-0.026,-0.029
GMPS (UniProt P49915),0.017,-0.553 (active),0.028,0.002,0.01
GRB10 (UniProt Q13322),-0.001,-0.402 (active),0.065,0.008,0.007
HELQ (UniProt Q8TDG4),-0.003,0.001,0.076,0.017,-0.103
GNL3 (UniProt Q9BVP2),0.017,-0.142,0.008,-0.041,0.018
HEATR6 (UniProt Q6AI08),-0.005,-0.466 (active),0.047,-0.026,0
HADH isoform 2 (UniProt Q16836),0,-0.029,0.005,0.006,0.022
KDM5B isoform 2 (UniProt Q9UGL1),0.11,0.085,-0.018,0.116,-0.037
GIT1 (UniProt Q9Y2X7),-0.043,-0.32 (active),0.009,0.006,-0.005
ITPKA (UniProt P23677),0.033,-0.36 (active),0.09,-0.101,0.081
H3-3A (UniProt P84243),0.021,-0.077,0,0.026,-0.035
HAUS6 (UniProt Q7Z4H7),-0.057,-0.3 (active),0.014,0.007,0.015
ISCA1 isoform 2 (UniProt Q9BUE6),-0.005,0.043,0.015,0.004,0.071
HERC2 (UniProt O95714),0.04,-0.006,-0.076,-0.009,0.014
HAUS5 (UniProt O94927),0.031,-0.416 (active),0.045,-0.015,0.013
IMPDH2 (UniProt P12268),0.002,-1.14 (active),0.004,0.004,0.014
INTS14 (UniProt Q96SY0),-0.008,-0.311 (active),0.002,0.023,0.026
IMMT (UniProt Q16891),-0.005,0.056,0.033,0.016,0.017
HNRNPM (UniProt P52272),-0.008,-0.235 (active),0.022,-0.05,0.015
GLYR1 (UniProt Q49A26),-0.006,-0.033,-0.022,-0.007,-0.041
GRK2 (UniProt P25098),-0.055,-0.225 (active),0.066,-0.026,-0.006
GPN2 (UniProt Q9H9Y4),0.006,-0.093,0.009,-0.062,0.203
GPR108 (UniProt Q9NPR9),-0.001,-0.024,0.001,-0.007,-0.008
IGF2BP2 (UniProt Q9Y6M1),-0.016,-0.239 (active),0.088,0,0.026
IRF2BPL (UniProt Q9H1B7),-0.018,-0.324 (active),0.02,0.006,-0.065
HEATR3 (UniProt Q7Z4Q2),-0.03,-0.5 (active),0.013,-0.017,-0.006
